# Laboratory results from PubChem BioAssay.
# The source made the active and inactive calls.
# Key:
# [1] = tested on: Plasmodium falciparum Sir2 (PF13_0152, Sir2A); test: Plasmodium falciparum Sir2A binding compounds – biochemical, small-molecule microarray, 635 nm fluorescence, primary screen (AID 1098); details: fluorescence 635 nm, higher = more signal;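 further: score merges spot fluorescence intensity with its signal-to-noise ratio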
# [2] = probe aDKK1 binding to arrayed compounds – biochemical, biotinylated probe, 635/667 nm fluorescence, primary screen (AID 1099); details: small-molecule microarray, higher = more signal;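 further: score merges 667nm spot fluorescence with signal to noise across triplicate slides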
# [3] = probe aCHRDL2 binding to arrayed compounds – biochemical, biotinylated probe, 635/667 nm fluorescence, primary screen (AID 1100); details: small-molecule microarray, higher = more signal
# [4] = change in splice reporter luminescence, either direction, cell-based, HEK293, spliceosome inhibition project, primary screen (AID 1101); details: HEK293 splicing luciferase reporter, 24 h, higher = more signal, called active from +8 up or from −8 down;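 further: HEK293 cells carrying a splicing-competent luciferase reporter gene; test concentration not given here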
# [5] = biological target: Fibroblast growth factor 10 (Homo sapiens) (UniProt O15520); test: compounds binding fibroblast growth factor 10 – biochemical, small-molecule microarray, 635 nm fluorescence, primary screen (AID 1102); details: FGF10 binding, fluorescence 635 nm, higher = more signal
# Chain of Fibroblast growth factor 10 (Homo sapiens) (O15520 whole entry, looked up): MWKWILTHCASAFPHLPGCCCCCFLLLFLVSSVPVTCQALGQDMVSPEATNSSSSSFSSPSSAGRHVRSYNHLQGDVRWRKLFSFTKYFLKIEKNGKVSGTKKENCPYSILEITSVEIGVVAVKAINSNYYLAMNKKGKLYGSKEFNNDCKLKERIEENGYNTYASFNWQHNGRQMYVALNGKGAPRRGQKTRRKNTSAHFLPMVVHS
# [6] = tested on: glycogen synthase kinase-3 (GSK3A per assay name; protocol says GSK3B); test: compounds binding glycogen synthase kinase-3 – biochemical, small-molecule microarray, 635 nm fluorescence, GSK3A, primary screen (AID 1103); details: fluorescence 635 nm, higher = more signal; further: the record names both GSK3A and GSK3B
# [7] = biological target: Epidermal growth factor receptor (Homo sapiens) (UniProt P00533); test: compounds binding epidermal growth factor receptor – biochemical, small-molecule microarray, 635 nm fluorescence, primary screen (AID 1104); details: EGFR binding, higher = more signal;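 further: score merges 667 nm emission intensity with spot signal to noise over triplicate slides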
# Chain of Epidermal growth factor receptor (Homo sapiens) (P00533 whole entry, looked up): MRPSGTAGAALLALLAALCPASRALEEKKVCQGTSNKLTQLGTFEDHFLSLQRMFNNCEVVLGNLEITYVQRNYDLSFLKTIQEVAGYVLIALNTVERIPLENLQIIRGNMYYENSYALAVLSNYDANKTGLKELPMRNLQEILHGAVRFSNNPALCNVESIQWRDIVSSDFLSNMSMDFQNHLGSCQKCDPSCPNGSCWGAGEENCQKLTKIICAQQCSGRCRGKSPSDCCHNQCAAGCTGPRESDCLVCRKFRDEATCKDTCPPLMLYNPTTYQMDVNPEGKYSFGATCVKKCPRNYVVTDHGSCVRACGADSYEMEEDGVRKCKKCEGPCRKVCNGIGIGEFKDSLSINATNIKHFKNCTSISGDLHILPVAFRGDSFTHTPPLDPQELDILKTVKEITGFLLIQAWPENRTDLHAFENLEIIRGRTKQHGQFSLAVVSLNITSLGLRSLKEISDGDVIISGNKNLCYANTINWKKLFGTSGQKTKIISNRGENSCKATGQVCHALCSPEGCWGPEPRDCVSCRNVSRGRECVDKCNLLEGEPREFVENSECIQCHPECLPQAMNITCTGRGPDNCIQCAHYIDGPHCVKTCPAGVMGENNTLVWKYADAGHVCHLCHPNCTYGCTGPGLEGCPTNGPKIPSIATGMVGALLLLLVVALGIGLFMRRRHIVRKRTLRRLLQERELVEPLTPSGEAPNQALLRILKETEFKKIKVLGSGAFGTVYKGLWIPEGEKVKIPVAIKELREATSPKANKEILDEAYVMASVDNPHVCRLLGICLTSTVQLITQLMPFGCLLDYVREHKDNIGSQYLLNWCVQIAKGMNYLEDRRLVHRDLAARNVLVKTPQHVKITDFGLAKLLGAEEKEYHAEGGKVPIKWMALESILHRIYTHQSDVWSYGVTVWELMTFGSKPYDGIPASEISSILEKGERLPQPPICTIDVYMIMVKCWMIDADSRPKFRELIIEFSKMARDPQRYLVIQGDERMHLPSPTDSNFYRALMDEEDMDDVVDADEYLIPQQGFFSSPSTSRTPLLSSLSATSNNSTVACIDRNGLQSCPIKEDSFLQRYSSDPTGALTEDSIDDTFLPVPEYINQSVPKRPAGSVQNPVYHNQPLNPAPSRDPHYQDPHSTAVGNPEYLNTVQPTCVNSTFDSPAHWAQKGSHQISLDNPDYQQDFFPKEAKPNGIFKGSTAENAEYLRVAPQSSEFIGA
# [8] = biological target: Follistatin-related protein 3 (Homo sapiens) (UniProt O95633); test: compounds binding follistatin-related protein 3 – biochemical, small-molecule microarray, 635 nm fluorescence, primary screen (AID 1105); details: FSTL3 binding, higher = more signal;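 further: score merges emission near 667 nm and signal to noise per printed spot across three slides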
# Chain of Follistatin-related protein 3 (Homo sapiens) (O95633 whole entry, looked up): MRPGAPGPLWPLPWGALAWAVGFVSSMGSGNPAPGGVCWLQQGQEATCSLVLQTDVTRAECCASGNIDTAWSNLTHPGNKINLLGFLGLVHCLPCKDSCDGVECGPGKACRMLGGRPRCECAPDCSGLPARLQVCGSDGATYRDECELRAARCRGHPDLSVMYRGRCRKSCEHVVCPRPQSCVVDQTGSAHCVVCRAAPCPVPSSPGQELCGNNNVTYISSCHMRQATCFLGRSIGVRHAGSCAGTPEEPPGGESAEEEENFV
# [9] = biological target: Dickkopf-related protein 1 (Homo sapiens) (UniProt O94907); test: small molecules binding DKK1 protein – biochemical, small-molecule microarray, 635 nm fluorescence scan, primary screen (AID 1106); details: higher = more signal;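 further: score merges emission near 667 nm with signal to noise over three replicate slides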
# Chain of Dickkopf-related protein 1 (Homo sapiens) (O94907 whole entry, looked up): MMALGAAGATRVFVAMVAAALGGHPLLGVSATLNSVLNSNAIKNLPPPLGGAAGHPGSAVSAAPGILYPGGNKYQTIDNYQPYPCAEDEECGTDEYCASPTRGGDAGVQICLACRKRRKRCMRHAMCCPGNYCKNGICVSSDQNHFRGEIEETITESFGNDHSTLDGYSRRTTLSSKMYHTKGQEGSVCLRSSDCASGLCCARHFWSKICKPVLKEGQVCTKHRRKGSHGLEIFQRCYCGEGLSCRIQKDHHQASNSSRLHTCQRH
# [10] = tested on: Inhibin beta A chain (activin A); test: small molecules binding activin A – biochemical, small-molecule microarray, 635 nm fluorescence scan, primary screen (AID 1107); details: INHBA, higher = more signal;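 further: mouse activin A protein probed at 4.33 µg/mL on printed slides; score merges bound-protein fluorescence near 667 nm with spot signal-to-noise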
# [11] = tested on: Human papillomavirus type 1a protein E7 (residues 44-93); test: small molecules binding HPV E7 44-93 – biochemical, small-molecule microarray, residues 44-93, 635 nm fluorescence, primary screen (AID 1108); details: fluorescence 635 nm, higher = more signal;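 further: E7 fragment applied at 1 µg/mL in TBST for 1 h at 4 C; score combines spot fluorescence with its signal to noise ratio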
# [12] = hepatitis C replication reporter changes, two-sided – Huh7 cells, luciferase reporter, HCV replication inhibitor project, primary screen (AID 1109); details: Huh7 HCV replicon luciferase reporter, 48 h; higher = more signal;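 further: huh7 hepatoma cells harbouring a luciferase neomycin HCV replicon reporter; luciferase luminescence as measure of HCV replicon replication; test concentration not given here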
# [13] = biological target: Left-right determination factor 2 (Homo sapiens) (UniProt O00292); test: small molecules binding LEFTY2 protein – biochemical, small-molecule microarray, 635 nm fluorescence scan, primary screen (AID 1110); details: higher = more signal
# Chain of Left-right determination factor 2 (Homo sapiens) (O00292 whole entry, looked up): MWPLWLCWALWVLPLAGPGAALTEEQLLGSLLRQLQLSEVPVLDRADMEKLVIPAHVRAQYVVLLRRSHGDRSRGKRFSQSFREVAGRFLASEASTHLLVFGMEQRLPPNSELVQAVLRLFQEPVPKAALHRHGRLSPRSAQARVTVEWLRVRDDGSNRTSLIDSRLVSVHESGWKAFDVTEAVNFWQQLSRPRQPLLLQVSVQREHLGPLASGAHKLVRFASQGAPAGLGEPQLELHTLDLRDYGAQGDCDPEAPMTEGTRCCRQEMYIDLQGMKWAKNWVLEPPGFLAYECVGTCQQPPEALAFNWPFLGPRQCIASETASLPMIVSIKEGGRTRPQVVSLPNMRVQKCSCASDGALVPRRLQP
# [14] = biological target: Calmodulin-1 (Homo sapiens) (UniProt P0DP23); test: small molecules binding calmodulin-1 with EGTA – biochemical, small-molecule microarray, Cy5-labelled CALM1, profiling panel (AID 1111); details: Cy5-CALM1 binding fluorescence, higher = more signal;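 further: labelled calmodulin applied in Tris saline Tween buffer holding calcium plus EGTA and DTT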
# [15] = biological target: Calmodulin-1 (Homo sapiens) (UniProt P0DP23); test: small molecules binding Ca-loaded calmodulin-1 – biochemical, small-molecule microarray, Cy5-labelled CALM1, plus calcium, artefact control for SMM control-protein annotation, profiling panel (AID 1112); details: Cy5-CALM1 binding fluorescence, higher = more signal;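 further: score merges spot fluorescence with signal to noise from triplicate slides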
# [16] = probe aWnt5a binding to arrayed compounds – biochemical, biotinylated probe, 635/667 nm fluorescence, primary screen (AID 1113); details: small-molecule microarray, higher = more signal;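 further: score merges 667 nm fluorescence intensity with signal-to-noise per printed feature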
# [17] = probe aShh binding to arrayed compounds – biochemical, biotinylated probe, 635/667 nm fluorescence, primary screen (AID 1114); details: small-molecule microarray, higher = more signal;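 further: probe is biotin-labelled aShh protein from a stem cell growth factor screen; measures binding of labelled protein to compounds printed on the slide; score merges feature fluorescence at 667 nm with signal-to-noise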
# [18] = probe aNog binding to arrayed compounds – biochemical, biotinylated probe, 635/667 nm fluorescence, primary screen (AID 1115); details: small-molecule microarray, higher = more signal;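 further: probe is biotinylated aNog protein used at 0.15 µg/mL for 1 h at 4 C; z-score combines 667 nm fluorescence of each spot with its signal to noise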
# [19] = biological target: Torsin-1A-interacting protein 1 (Homo sapiens) (UniProt Q5JTV8); test: compound microarray binding of lysate hLAP1 – cell lysate, small-molecule microarray, COS7 lysate, 635/667 nm fluorescence, primary screen (AID 1116); details: 635 nm fluorescence, higher = more signal
# Chain of Torsin-1A-interacting protein 1 (Homo sapiens) (Q5JTV8 whole entry, looked up): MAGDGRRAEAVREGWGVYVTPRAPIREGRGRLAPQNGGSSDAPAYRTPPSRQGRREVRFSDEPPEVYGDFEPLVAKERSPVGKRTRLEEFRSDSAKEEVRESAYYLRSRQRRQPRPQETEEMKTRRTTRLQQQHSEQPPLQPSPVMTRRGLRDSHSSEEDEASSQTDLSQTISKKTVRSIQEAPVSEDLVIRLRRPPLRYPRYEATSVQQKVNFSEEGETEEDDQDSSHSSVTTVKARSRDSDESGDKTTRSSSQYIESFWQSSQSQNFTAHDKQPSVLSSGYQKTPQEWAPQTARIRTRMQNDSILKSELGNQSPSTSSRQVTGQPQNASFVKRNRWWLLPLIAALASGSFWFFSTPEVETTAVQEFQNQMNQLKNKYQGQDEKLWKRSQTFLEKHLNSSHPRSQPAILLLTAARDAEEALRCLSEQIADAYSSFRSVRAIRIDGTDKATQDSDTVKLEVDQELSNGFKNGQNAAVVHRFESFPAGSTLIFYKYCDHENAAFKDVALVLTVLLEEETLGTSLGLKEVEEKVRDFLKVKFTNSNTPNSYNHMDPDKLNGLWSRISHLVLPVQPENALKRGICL
# [20] = biological target: Alpha-bungarotoxin (Bungarus multicinctus) (UniProt P60615); test: compounds binding labelled alpha-BTX control protein – biochemical, small-molecule microarray, Alexa647 label, 635/667 nm fluorescence, artefact control for SMM control protein annotation, profiling panel (AID 1117); details: alpha-BTX-A647 binding fluorescence, higher = more signal
# Chain of Alpha-bungarotoxin (Bungarus multicinctus) (P60615 whole entry, looked up): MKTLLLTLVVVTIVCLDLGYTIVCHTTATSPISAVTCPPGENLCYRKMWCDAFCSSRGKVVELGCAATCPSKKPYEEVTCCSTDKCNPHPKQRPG
SMILES,composite z-score [1],composite z-score [2],composite z-score [3],z-score [4],composite z-score [5],composite z-score [6],composite z-score [7],composite z-score [8],composite z-score [9],composite z-score [10],composite z-score [11],z-score [12],composite z-score [13],composite z-score [14],composite z-score [15],composite z-score [16],composite z-score [17],composite z-score [18],composite z-score [19],composite z-score [20]
C=C1C2CC3C(=C4C(CO[C@@H]4[C@H]4CCCN4S(=O)(=O)c4ccccc4[N+](=O)[O-])C4C(=O)N(C)C(=O)C34)CC2C(=O)N1C (stereo not given in full),0.201,-0.2,-0.427,0.194 (inactive),0.475,0.0168,-0.0553,0.157,0.298,0.689,-1.04,-0.979,0.0437,-0.0741,-0.0942,-0.152,-0.0769,0.0473,0.231,0.26
C=C(CCCC)C(=O)CC[C@@H](OC(=O)c1cccnc1)c1ccccc1OCCO,0.996,-0.0709,0.515,4.97 (inactive),0.341,-0.164,-0.183,0.296,-0.265,1.16,-0.266,-3.05,-0.0055,-1.11,-1.07,-0.091,-0.138,-0.117,0.684,0.583
Cc1ccc(S[C@]2(C(=O)O)CC(=O)N(Cc3ccccc3Cl)[C@@H]2c2ccc(CO)cc2)cc1,-0.189,0.505,0.938,1.39 (inactive),-0.165,-0.851,-0.84,-1.1,-0.817,0.387,0.459,-0.828,-1.54,0.459,0.644,-0.192,0.131,0.549,0.0695,1.57
C[C@]1(C(=O)NCCN2CCOCC2)c2ccccc2C(=O)N(Cc2ccc(OC(F)(F)F)cc2)[C@H]1c1ccc(CO)cc1,0.654,-0.103,0.604,0.396 (inactive),-0.564,-0.254,-1.39,-0.381,-1.33,-0.017,1.44,-0.705,-1.24,0.084,-0.0325,-0.252,-0.503,-0.313,0.836,0.396
Cc1ccc(S[C@]2(C(=O)NC(C)C)CC(=O)N(C3Cc4ccccc4C3)[C@@H]2c2ccc(CO)cc2I)cc1,0.944,-0.253,-0.398,-1.44 (inactive),-0.651,0.1,-0.922,-1.13,-1.18,-0.696,-0.803,-2.19,-2.04,-0.625,-1.08,-0.596,-0.291,-1.12,-0.664,-0.365
CC(C)N1CC=CC23O[C@@H]4C=CCOC(=O)[C@@H]4[C@H]2C(=O)N(C(C)CO)[C@@H]3C1=O (stereo not given in full),0.776,-0.162,0.559,0.408 (inactive),-0.724,-1.99,-1.29,-0.93,-1.21,-0.116,-0.913,0.187,-1.76,-0.0212,-0.123,-0.196,0.0278,0.141,-0.606,-0.127
CCCNC(=O)[C@@]1(c2ccc([N+](=O)[O-])cc2)CC(=O)N(C2CCCCC2)[C@@H]1c1ccc(CO)cc1I,1.51,0.57,0.796,-0.68 (inactive),0.841,0.705,0.297,0.532,0.214,-0.406,0.198,-2.64,-0.101,0.647,0.587,0.108,0.166,1.44,1.33,1.6
Cc1ccc(S[C@]2(C(=O)NC3CC3)CC(=O)N(Cc3ccccc3Cl)[C@@H]2c2ccc(CO)cc2I)cc1,1.35,0.633,0.873,-0.447 (inactive),1.4,1.27,-0.172,0.41,0.122,1.03,1.45,-1.57,-0.355,0.156,-0.274,0.109,0.0062,-0.429,0.769,0.939
